According to PubChem BioAssay AID738 (SRMLSC, 2007):
Among all 98,000 compounds or so, about 4,900 (5%) were called active. This excerpt belongs to a sample that is enriched for actives. A number with no mark means an inactive call. No stated cut-off is given here; in the data, active means inhibition above about 30%; inactive means the rest.

Assay: growth inhibition of yeast control strain, primary screen, counter-screen for post-Golgi transport modulator project (AID 738)
Conditions: efflux-deficient yeast background strain, growth absorbance A615, 16 h; at 10 µM; stronger effect = higher value

Compound	inhibition
Cc1ccccc1C(OCC(O)CN1CCCCC1CCO)c1ccccc1 (configuration not stated)	30.4% (active)
Cc1ccccc1CS(=O)(=O)CC1(O)CCN(C(=O)c2cccc(C(F)(F)F)c2)CC1	4.49%
O=C(OCC(O)C(O)COC(=O)c1ccccc1)c1ccccc1 (configuration not stated)	5.59%
CC(=C1C(=O)c2ccccc2C1=O)N1CCN(c2ccccn2)CC1	2.92%
O=C(NC(Nc1nc2ccc([N+](=O)[O-])cc2s1)(C(F)(F)F)C(F)(F)F)c1ccccc1	89.5% (active)
CCOC(=O)C(=O)Nc1nc(-c2ccccc2)c(CC)s1	-2.8%
COc1ccccc1C1C2=C(COC2=O)Nc2cc3c(cc21)OCO3 (configuration not stated)	6.27%
CC(C)CC(=O)N1CCC(O)(CS(=O)(=O)Cc2ccccc2)CC1	12.7%
CC(C)C(=O)OCC(=O)Nc1ccc2c(c1)CCC2	3.52%
O=C(CNC(=O)Cc1ccccc1)NCC(=O)OCC(=O)c1ccccc1Cl	13.6%
O=C(CSc1ncnc2c1cnn2CCc1ccccc1)Nc1ccc(F)cc1	-3.75%
O=C(Cc1ccccc1)N/N=C/c1ccc(Cl)cc1Cl	24.5%
Cc1cccc(OCc2nnc(SCc3nc4cc(C(F)(F)F)ccc4c(=O)[nH]3)o2)c1	2.6%
COc1ccc(OC)c(NC(=O)CN2CCN(C(=O)c3ccco3)CC2)c1	12.4%
Cc1cccc2cc(CN(Cc3nnnn3Cc3ccccc3)C3CCCC3)c(=O)[nH]c12	13.2%
CN(CC#CCC(c1ccccc1)c1ccccc1)C(C)(C)C	15.3%
c1ccc(CSc2ncnc3c2sc2nc(N4CCOCC4)c4c(c23)CCCC4)cc1	10.3%
O=C(c1ccc(F)cc1)c1c[nH]c(C(=O)NCc2cccnc2)c1	1.34%
S=c1nccc(-c2cc(Cl)sc2Cl)[nH]1	-1.82%

Compound	inhibition
CCC(O)CNc1nc(-n2nc(C)cc2C)nc2sc3c(c12)CC(C)(C)OC3 (configuration not stated)	-1.72%
Cc1cc(OCCOc2cccc3cccnc23)c(C)cc1Cl	7.3%
CCOC(=O)c1c(NC(=O)c2ccc(N3CCOCC3)c([N+](=O)[O-])c2)sc(C)c1C	3.45%
O=C(O)c1ccc(NS(=O)(=O)c2cccc3nsnc23)cc1	18%
Cc1cc(C)c2c3c(sc2n1)C(c1ccccc1)C(C#N)=C(N)O3 (configuration not stated)	72.8% (active)
Cc1ccc(/C=N\n2c(-c3ccccc3)n[nH]c2=S)s1	6.75%
O=C1CN(c2nc(-c3ccccc3)c3cc(Br)ccc3n2)c2ccccc2N1	6.52%
CCN(CC)S(=O)(=O)c1cc([N+](=O)[O-])ccc1NNC(=O)Nc1ccccc1	5.17%
Cc1ccccc1OCC(=O)Nc1ccc(N2CCN(C(=O)C(C)C)CC2)c(Cl)c1	6.6%
CCOC(=O)CCP(=O)(O)C(O)(c1ccccc1)c1ccccc1	2.13%
COCC(=O)Nc1ccc(Br)cc1	36.8% (active)
CCOC(=O)C(=CNc1cccc(C)n1)C(=O)OCC	-2.27%
COc1cc(/C=C(/NC(=O)c2ccccc2)C(=O)Nc2cccc(O)c2)c([N+](=O)[O-])cc1OC	15.7%
COc1ccc(/C=C2\CCCC3C2=NN(C(=O)c2scnc2C)C3c2ccc(OC)cc2)cc1 (configuration not stated)	9.28%
O=C(Cc1ccc(S(=O)(=O)N2CCOCC2)s1)NCCC(c1ccccc1)c1ccccc1	22.9%
CSc1nc2ccc(S(=O)(=O)N3CCc4ccccc43)cc2s1	52% (active)
CSc1cc(C)n(-c2ccccc2C)c(=S)c1C(C)=O	4.46%
CC(=O)Oc1ccc2c(C)c(CC(C)O)c(=O)oc2c1 (configuration not stated)	9.1%
Clc1ccc(-c2cc(COc3ccccc3)no2)cc1Cl	5.93%

Compound	inhibition
CS(=O)(=O)N(CC(O)Cn1c2ccccc2c2ccccc21)c1cccc2ccccc12 (configuration not stated)	46.2% (active)
CCOC(=O)c1sc2nc(SC)nc(-c3ccccc3)c2c1N	-7.15%
C=CCOC(=O)C1=C(C)NC(C)=C(C(=O)OCC=C)C1c1cccs1	39.5% (active)
CCn1c(SCc2ccc(C)cc2)nnc1-c1nn(-c2ccccc2)ccc1=O	28.2%
O=C(ON=C1CCN(S(=O)(=O)c2ccccc2)CC1)c1ccc(Cl)cc1	13.6%
Cc1ccc(SCC(=O)NC(=O)NCc2ccco2)c(C)c1	2.9%
COc1ccccc1N1CCN(C(=O)CN(Cc2ccc(Cl)cc2)S(C)(=O)=O)CC1	1.33%
N=c1ccn(CC(=O)NC(N)=O)c2ccccc12	12.8%
CN(C(=O)CSc1nnc(N)s1)c1c(N)n(Cc2ccccc2)c(=O)[nH]c1=O	7.66%
Cc1ccnc(N2CCN(C(=O)CSc3nc4ccccc4nc3N3CCCCC3)CC2)c1	42.9% (active)
Cc1ccccc1-c1nc(CS(=O)(=O)CC(=O)N2CCc3ccccc3C2)c(C)o1	30.9% (active)
Cc1cc(C)c(S(=O)(=O)NCC2CCC(C(=O)NCc3ccc4c(c3)OCO4)CC2)c(C)c1 (configuration not stated)	15.2%
Cn1nc(-c2ccccc2)c(-c2nc(-c3ccc(Cl)cc3)no2)c1Cl	-5.95%
Clc1ccccc1SCc1nc2ccccc2[nH]1	9.02%
CCOC(=O)N1CCN(C(=O)c2ccc3c(c2)N(Cc2ccc(C)cc2)CCS3)CC1	34.6% (active)
N#Cc1nc(COc2ccc(-c3ccccc3)cc2)oc1NCc1cccnc1	94.2% (active)
N#Cc1ccsc1NC(=O)CN1CCCCC1	3.25%
CCOc1c2ccc(C(=O)NC3CCCc4ccccc43)cc2nn1CC (configuration not stated)	-2.36%
CO/N=C/c1ccc(N2CCN(C(=O)c3cccc(Cl)c3)CC2)c([N+](=O)[O-])c1	-2.25%
